Molecules are shown by their SMILES. The whole screen tested about 39,000 compounds, of which about 220 (0.56%) showed activity. For the sample, actives were picked, then their nearest neighbours and some compounds at random. Unmarked numbers belong to inactive results.

The results in this text go back to the supplement of paper PMC9446081.
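Further: Wild-type cells incubated without shaking, value is the mean of two biological replicates.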

For the test, the system named is Escherichia coli K-12 BW25113. The experiment in a line: relative growth (OD600 normalised to plate interquartile mean) (fraction); higher = less growth inhibition, active = 0.2 or less. The note with it: 50 µM; LB; incubation time: overnight (16-24 h).
For `Cc1noc(C)c1S(=O)(=O)Nc1ccc2c(c1)C(=O)N([C@@H](C)CO)C[C@H](C)[C@@H](CN(C)Cc1ccccc1)O2`, the relative growth was 0.968. The value for `CN(C)CCCNC(=O)C[C@@H]1CC[C@@H]2[C@@H](COc3ccc(NC(=O)c4cccc(F)c4)cc3C(=O)N2C)O1` was 0.965; that for `CCOC(=O)OC(C)OC(=O)C1N2C(=O)C(NC(=O)C(N)c3ccccc3)C2SC1(C)C.Cl` (configuration not stated) was 0.0511 (active); that for `C=C1c2cccc(O)c2C(=O)C2=C(O)C3(O)C(=O)C(C(N)=O)=C(O)C(N(C)C)C3C(O)C12.Cl` (configuration not stated) was 0.0546 (active).

As for `CC1CCc2cc(F)cc3c(=O)c(C(=O)O)cn1c23` (configuration not stated), the relative growth was 0.0455 (active). For `C[N+](C)(CCOc1ccccc1)Cc1ccccc1.O=C(O)c1cc2ccccc2c(Br)c1O` the value was 0.944; for `Cc1nn(C)cc1NC(=O)C[C@@H]1CC[C@@H]2[C@H](COc3ccc(NC(=O)C4CCOCC4)cc3C(=O)N2C)O1`, 0.986.

As for `O=C1CN(/N=C/c2ccc([N+](=O)[O-])o2)C(=O)N1`, the relative growth is 0.031 (active). The value for `C[C@H](CO)N1C[C@H](C)[C@H](CN(C)CC2CC2)Oc2ccc(NS(=O)(=O)c3cn(C)cn3)cc2CC1=O` was 0.99.

Take `CS(=O)(=O)c1ccc(C(O)C(CF)NC(=O)C(Cl)Cl)cc1` (configuration not stated): the relative growth is 0.0463 (active).

Turning to `COc1ccc(S(=O)(=O)N(C)C[C@@H]2OCCCC[C@@H](C)Oc3ccc(NC(=O)CCC(F)(F)F)cc3C(=O)N([C@H](C)CO)C[C@@H]2C)cc1`, the relative growth was 1.01. `C[C@H](CO)N1C[C@H](C)[C@@H](CN(C)S(=O)(=O)c2ccccc2)OCCCC[C@H](C)Oc2ccc(NS(=O)(=O)c3cn(C)cn3)cc2C1=O`: the relative growth was 0.993. As to `COc1ccc(S(=O)(=O)Nc2ccc3c(c2)C(=O)N([C@H](C)CO)C[C@@H](C)[C@@H](CN(C)C(=O)Nc2c(C)noc2C)O3)cc1`, the relative growth is 1.

Take `C[C@@H]1CN([C@H](C)CO)C(=O)c2cc(NC(=O)Cn3cnnn3)ccc2O[C@@H]1CN(C)Cc1ccncc1`: the relative growth is 1.01.

Turning to `Nc1ccc(OCC(=O)N2CCOCC2)cc1`, the relative growth was 1.03. For `COc1ccc(CN(C)C[C@@H]2OCCCC[C@H](C)Oc3ccc(NS(=O)(=O)c4ccc(OC)cc4)cc3C(=O)N([C@H](C)CO)C[C@H]2C)cc1` the value was 0.994. The value for `CC1=C(C(=O)O)N2C(=O)C(NC(=O)C(N)c3ccc(O)cc3)C2SC1` (configuration not stated) was 0.986; that for `C[C@H](NC(=O)C[C@H]1C=C[C@H](NC(=O)CN2CCOCC2)[C@@H](CO)O1)c1ccccc1` was 0.983.

With `C[C@H](CO)N1C[C@H](C)[C@H](CN(C)C(=O)Nc2ccc(F)cc2)OCCCC[C@H](C)Oc2ccc(NC(=O)C3CCOCC3)cc2C1=O`, the relative growth was 0.981. Regarding `O=C(N/N=C/c1ccc(CO)o1)c1ccccn1`, the relative growth was 1. The value for `O=C(c1ccccc1F)N1CCNCC1` was 0.999; that for `Oc1c(I)cc(I)c2cccnc12` was 1.04; that for `Nc1nc(/C(=N/O)C(=O)N[C@@H]2C(=O)N3C(C(=O)O)=C(/C=C4\CCN([C@@H]5CCNC5)C4=O)CS[C@H]23)ns1` was 0.0367 (active). The value for `Cc1ccc(S(=O)(=O)Nc2ccc3c(c2)C(=O)N([C@@H](C)CO)C[C@@H](C)[C@H](CN(C)C(=O)Cc2ccccc2)OCCCC[C@@H](C)O3)cc1` was 1.01.

For `O=c1[nH]c(=O)n([C@H]2C[C@H](O)[C@@H](CO)O2)cc1F`, the relative growth is 0.0339 (active). For `CC[C@H](C)C[C@H](C)CCCCCCCCC(=O)N[C@H]1C[C@@H](O)[C@@H](NCCN)NC(=O)[C@@H]2[C@@H](O)CCN2C(=O)[C@H]([C@H](O)CCN)NC(=O)[C@H]([C@H](O)[C@@H](O)c2ccc(O)cc2)NC(=O)[C@@H]2C[C@@H](O)CN2C(=O)[C@H]([C@@H](C)O)NC1=O` the value was 0.173 (active). For `Cc1noc(C)c1S(=O)(=O)Nc1ccc2c(c1)C(=O)N([C@H](C)CO)C[C@@H](C)[C@H](CN(C)C(=O)NC1CCCCC1)O2` the value was 1.01. In the case of `C[C@H](CO)N1C[C@H](C)[C@@H](CN(C)Cc2ccc3c(c2)OCO3)Oc2ccc(NC(=O)CCCN(C)C)cc2CC1=O`, the relative growth is 0.975. For `CC[C@H]1OC(=O)C[C@@H](O)[C@H](C)[C@@H](O[C@@H]2O[C@H](C)[C@@H](O[C@H]3C[C@@](C)(O)[C@@H](O)[C@H](C)O3)[C@H](N(C)C)[C@H]2O)[C@@H](CC=O)C[C@@H](C)C(=O)/C=C/C(C)=C/[C@@H]1CO[C@@H]1O[C@H](C)[C@@H](O)[C@@H](OC)[C@H]1OC` the value was 0.971.

In the case of `Cn1c(=O)cnn(CCCCN2CCN(c3ncccn3)CC2)c1=O`, the relative growth was 0.987. The value for `C[C@H]1CN([C@@H](C)CO)C(=O)c2cc(NC(=O)CCN3CCOCC3)ccc2O[C@H]1CN(C)C(=O)NC1CCCCC1` was 0.98.

`CO[C@H]1CN(C)C(=O)c2cc(NC(=O)Nc3cccc(F)c3)ccc2OC[C@@H](C)N(C(=O)Nc2c(C)noc2C)C[C@H]1C`: the relative growth is 0.978. The value for `CC(=O)OCC1=C[C@@H]2OC(=O)C3=CO[C@@H](O[C@H]4O[C@H](CO)[C@@H](O)[C@H](O)[C@H]4O)[C@H]1[C@@H]32` was 1.01; that for `COc1ccc(C#Cc2ccc3c(c2)O[C@@H](CN(C)C(=O)CN2CCOCC2)[C@@H](C)CN([C@H](C)CO)S3(=O)=O)cc1` was 0.997; that for `NC[C@H]1CCN(c2ccc(Oc3ccccc3)cc2)C1` was 0.669.

As to `Cc1noc(C)c1S(=O)(=O)Nc1cccc2c1O[C@@H](CN(C)Cc1ccccc1)[C@@H](C)CN([C@@H](C)CO)C2=O`, the relative growth was 1.01.

Take `CN(c1ccc(N)cc1[N+](=O)[O-])S(C)(=O)=O`: the relative growth was 1.02. For `CCN1CCN(c2ccc(Nc3cc(N(C)C(=O)Nc4c(Cl)c(OC)cc(OC)c4Cl)ncn3)cc2)CC1` the value was 0.975; for `Nc1nnc(C(=O)c2ccccc2N)s1`, 0.951.

With `C[C@@H]1CCCCO[C@H](CN(C)S(=O)(=O)c2ccc(F)cc2)[C@H](C)CN([C@@H](C)CO)C(=O)c2cc(NC(=O)Nc3ccc4c(c3)OCO4)ccc2O1`, the relative growth was 1.

As to `Cc1noc(C)c1NC(=O)N(C)C[C@@H]1Oc2c(NC(=O)c3ccncc3)cccc2C(=O)N([C@H](C)CO)C[C@@H]1C`, the relative growth is 1.

On to `Cc1cc(C(C)(C)CC(C)(C)C)ccc1OCCOCC[N+](C)(C)Cc1ccccc1.[Cl-]`, for which the relative growth is 0.0463 (active). With `Cc1noc(C)c1NC(=O)Nc1ccc2c(c1)C(=O)N([C@@H](C)CO)C[C@@H](C)[C@@H](CN(C)C(=O)c1ccccc1)OCCCC[C@@H](C)O2`, the relative growth is 0.977. The value for `C=CCC[C@@H](Cc1ccc(F)cc1)C(=O)OC[C@@H](Cc1c[nH]c2ccccc12)NC(=O)[C@@H](CC=C)CC(=O)N(CCO)Cc1ccccc1` was 1.1; that for `CCC=C(C(=O)NC1C(=O)N2C(C(=O)OCOC(=O)C(C)(C)C)=C(COC(N)=O)CSC12)c1csc(N)n1.Cl` (configuration not stated) was 0.0724 (active). On to `Cc1noc(C)c1S(=O)(=O)N(C)C[C@@H]1Oc2ccc(NC(=O)Cc3cn(C)c4ccccc34)cc2CC(=O)N([C@H](C)CO)C[C@@H]1C`, for which the relative growth is 1.01.

As to `CC1CN(c2c(F)c(N)c3c(=O)c(C(=O)O)cn(C4CC4)c3c2F)CC(C)N1` (configuration not stated), the relative growth was 0.0495 (active).
